From PubChem BioAssay (NCI)
About 79,000 compounds went through this panel and 15% of them were active in at least one assay; those are over-represented in the sample as a whole. Calls of active or inactive are those of the source. Cut-off read from the data, not from the text of the source: active = growth inhibition above about 70%; inactive = the rest.

What was measured:
[1] = NCI Yeast Anticancer Drug Screen. Data for the rad52 strain (AID 147);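 note: 0% = growth of vehicle-treated control cultures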; conditions: S. cerevisiae rad52 mutant growth inhibition, hits give high values
In short: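 Yeast strain carrying a DNA damage repair alteration was exposed to test compounds. Growth inhibition was measured relative to vehicle-treated controls.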

[2] = NCI Yeast Anticancer Drug Screen. Data for the wt1 strain (AID 149);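 note: 0% = growth of vehicle-treated wt1 cultures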; conditions: S. cerevisiae wt1 strain (SPY 50644) growth inhibition, hits give high values
In short: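 wt1 strain grown with compound or vehicle; inhibition taken from the growth difference.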

[3] = NCI Yeast Anticancer Drug Screen. Data for the rad50EPP+ strain (AID 151);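 note: 0% = growth of vehicle-treated control cultures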; conditions: S. cerevisiae rad50 mutant strain, hits give high values
In short: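 Yeast strain carrying rad50 alteration (rad50EPP+) exposed to compounds; growth inhibition measured relative to vehicle-treated controls.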

[4] = NCI Yeast Anticancer Drug Screen. Data for the mgt1 strain (AID 153); conditions: S. cerevisiae mgt1 mutant growth inhibition, hits give high values
In short: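 Yeast mgt1 strain (DNA repair/cell-cycle alteration panel) exposed to compounds; growth inhibition measured relative to vehicle-treated controls.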

[5] = NCI Yeast Anticancer Drug Screen. Data for the rad50 strain (AID 155);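 note: 0% = growth of vehicle-only cultures of the same strain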; conditions: S. cerevisiae rad50 strain growth inhibition, hits give high values
In short: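 DNA repair mutant yeast, compound exposure, growth read-out; inhibition is taken relative to vehicle.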

[6] = NCI Yeast Anticancer Drug Screen. Data for the mec2-1 strain (AID 157); conditions: S. cerevisiae mec2-1 strain, hits give high values
In short: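 mec2-1 yeast strain, carrying an alteration in DNA damage repair or cell cycle control, was exposed to compounds; growth inhibition was measured relative to vehicle-treated controls.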

[7] = NCI Yeast Anticancer Drug Screen. Data for the rad14 strain (AID 159);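 note: 0% = growth of vehicle-treated control cultures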; conditions: S. cerevisiae rad14 strain growth inhibition, hits give high values
In short: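 DNA repair-defective yeast, compound-exposed; % growth inhibition derived by comparison with vehicle-treated controls.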

[8] = NCI Yeast Anticancer Drug Screen. Data for the CLN2oe strain (AID 163);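 note: 0% = growth of vehicle-only control cultures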; conditions: S. cerevisiae CLN2oe strain, hits give high values
In short: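 Yeast cells carrying a defined cell-cycle control alteration were exposed to test compounds. Growth inhibition was scored against vehicle-treated control cultures.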

[9] = NCI Yeast Anticancer Drug Screen. Data for the cln2 rad14 strain (AID 165);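 note: 0% = growth equal to vehicle treated cultures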; conditions: S. cerevisiae cln2 rad14 strain, hits give high values
In short: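 Yeast carrying cln2 and rad14 alterations (cell cycle control and DNA damage repair) were exposed to compounds. Growth inhibition was measured against vehicle-treated controls.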

[10] = NCI Yeast Anticancer Drug Screen. Data for the bub3 strain (AID 167); conditions: S. cerevisiae bub3 mutant strain, hits give high values
In short: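 In this screen, a yeast mutant lacking normal mitotic checkpoint function is challenged with compound. Relative growth versus vehicle gives the inhibition value.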

[11] = NCI Yeast Anticancer Drug Screen. Data for the wt2 strain (AID 169);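 note: 0% = growth of vehicle-treated yeast cultures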; conditions: S. cerevisiae wt2 strain growth inhibition, hits give high values
In short: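 Yeast cells were exposed to test compounds, and growth inhibition was measured relative to vehicle-treated controls.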

[12] = NCI Yeast Anticancer Drug Screen. Data for the mlh1 strain (AID 171);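 note: 0% = growth of vehicle-treated control cultures of the same strain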; conditions: S. cerevisiae mlh1 strain growth inhibition, hits give high values
In short: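 Yeast carrying a defined genetic alteration in DNA damage repair or cell cycle control were exposed to test compounds. Growth inhibition was measured relative to vehicle-treated controls.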

[13] = NCI Yeast Anticancer Drug Screen. Data for the sgs1 strain (AID 173);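 note: 0% = growth of vehicle-only control cultures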; conditions: S. cerevisiae sgs1 mutant, hits give high values
In short: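 Yeast mutant strains carrying defined defects in DNA damage repair or cell cycle control were exposed to test compounds. Growth inhibition was scored against vehicle-treated controls.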

[14] = NCI Yeast Anticancer Drug Screen. Data for the mlh1 rad18 strain (AID 175); conditions: S. cerevisiae mlh1 rad18 strain growth inhibition, hits give high values
In short: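 Growth inhibition of the yeast strain was measured after compound exposure and expressed relative to vehicle-treated controls. The strain carries defined defects in DNA damage repair.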

[15] = NCI Yeast Anticancer Drug Screen. Data for the rad18 strain (AID 177); conditions: S. cerevisiae rad18 mutant growth inhibition, hits give high values
In short: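 Yeast carrying a defined DNA damage repair alteration were exposed to compounds. Growth inhibition was expressed relative to vehicle-treated controls.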

[16] = NCI Yeast Anticancer Drug Screen. Data for the sgs1 mgt1 strain (AID 161);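 note: 0% = growth of cultures given vehicle only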; conditions: S. cerevisiae sgs1 mgt1 strain, hits give high values
In short: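 Yeast cells carrying a defined DNA-repair defect were exposed to test compounds. Growth inhibition was measured relative to vehicle-treated controls.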

[17] = at 5.0 µM (retest, dose inferred, filed as 0.5)
[18] = at 50.0 µM (retest, dose inferred, filed as 5.0)

Measured: growth inhibition

Clc1ccc2c(c1)N(CCCN1CCCC13CCCCC3)c1ccccc1S2
inactive: [1]; at 1.2 µM 1% | [1]; at 3.7 µM 3% | [1]; at 11.0 µM 2% | [1]; at 33.0 µM 1% | [1]; at 100.0 µM -7% | [2]; at 1.2 µM 1% | [2]; at 3.7 µM -3% | [2]; at 11.0 µM -5% | [2]; at 33.0 µM -5% | [2]; at 100.0 µM -7% | [3]; at 1.2 µM 0% | [3]; at 3.7 µM 3% | [3]; at 11.0 µM -2% | [3]; at 33.0 µM -3% | [3]; at 100.0 µM -7% | [4]; at 1.2 µM 2% | [4]; at 3.7 µM -1% | [4]; at 11.0 µM 3% | [4]; at 33.0 µM -2% | [4]; at 100.0 µM -2% | [5]; at 1.2 µM 4% | [5]; at 3.7 µM 10% | [5]; [17] 3% | [5]; at 11.0 µM 4% | [5]; at 33.0 µM 4% | [5]; [18] 61% | [5]; at 50.0 µM -2.15% | [5]; at 100.0 µM 2% | [6]; at 1.2 µM -3% | [6]; at 3.7 µM 3% | [6]; [17] -3% | [6]; at 11.0 µM 2% | [6]; at 33.0 µM 0% | [6]; [18] 20% | [6]; at 50.0 µM 39.8% | [6]; at 100.0 µM -8% | [7]; at 1.2 µM -2% | [7]; at 3.7 µM -7% | [7]; at 11.0 µM -2% | [7]; at 33.0 µM 0% | [7]; at 100.0 µM 4% | [8]; at 1.2 µM 2% | [8]; at 3.7 µM 4% | [8]; at 11.0 µM 4% | [8]; at 33.0 µM 3% | [8]; at 100.0 µM 2% | [9]; [17] -21% | [9]; [18] -5% | [10]; at 1.2 µM 4% | [10]; at 3.7 µM -13% | [10]; [17] -5% | [10]; at 11.0 µM 1% | [10]; at 33.0 µM 2% | [10]; [18] 15% | [10]; at 50.0 µM -0.55% | [10]; at 100.0 µM 7% | [11]; at 1.2 µM 1% | [11]; at 3.7 µM 2% | [11]; at 11.0 µM 0% | [11]; at 33.0 µM -2% | [11]; at 100.0 µM -2% | [12]; at 1.2 µM 0% | [12]; at 3.7 µM 2% | [12]; at 11.0 µM -4% | [12]; at 33.0 µM -15% | [12]; at 100.0 µM 8% | [13]; at 1.2 µM -2% | [13]; at 3.7 µM -3% | [13]; at 11.0 µM -6% | [13]; at 33.0 µM -7% | [13]; at 100.0 µM -6% | [14]; [17] -6% | [14]; at 50.0 µM 10.1% | [15]; at 1.2 µM -1% | [15]; at 3.7 µM -1% | [15]; at 11.0 µM -9% | [15]; at 33.0 µM -22% | [15]; at 100.0 µM -33%
active: [9]; at 50.0 µM 84% | [14]; [18] 95%

Cc1ccccc1N=Cc1cc(Cl)ccc1O
inactive: [1]; at 1.2 µM -11% | [1]; at 3.7 µM -3% | [1]; at 11.0 µM 4% | [1]; at 33.0 µM 21% | [2]; at 1.2 µM -4% | [2]; at 3.7 µM -5% | [2]; at 11.0 µM -7% | [2]; at 33.0 µM 7% | [3]; at 1.2 µM 3% | [3]; at 3.7 µM 18% | [3]; at 11.0 µM 35% | [3]; at 33.0 µM 58% | [4]; at 1.2 µM -1% | [4]; at 3.7 µM -4% | [4]; at 11.0 µM -2% | [4]; at 33.0 µM 14% | [5]; at 1.2 µM -5% | [5]; at 3.7 µM -1% | [5]; [17] -74% | [5]; at 11.0 µM 10% | [5]; at 33.0 µM 44% | [5]; [18] 66% | [5]; at 50.0 µM 51.3% | [6]; at 1.2 µM 1% | [6]; at 3.7 µM -1% | [6]; [17] -7% | [6]; at 11.0 µM 1% | [6]; at 33.0 µM 2% | [6]; [18] 16% | [6]; at 50.0 µM 35.7% | [6]; at 100.0 µM 53% | [7]; at 1.2 µM -2% | [7]; at 3.7 µM 1% | [7]; at 11.0 µM 11% | [7]; at 33.0 µM 44% | [16]; [17] -13% | [16]; [18] 44% | [16]; at 50.0 µM 26.5% | [8]; at 1.2 µM 2% | [8]; at 3.7 µM 3% | [8]; at 11.0 µM 8% | [8]; at 33.0 µM 12% | [8]; at 100.0 µM 60% | [10]; at 1.2 µM -6% | [10]; at 3.7 µM -4% | [10]; [17] -68% | [10]; at 11.0 µM -1% | [10]; at 33.0 µM 16% | [10]; [18] -4% | [10]; at 50.0 µM 42% | [11]; at 1.2 µM -1% | [11]; at 3.7 µM 0% | [11]; at 11.0 µM -1% | [11]; at 33.0 µM 2% | [12]; at 1.2 µM 7% | [12]; at 3.7 µM -5% | [12]; at 11.0 µM 0% | [12]; at 33.0 µM 22% | [13]; at 1.2 µM -2% | [13]; at 3.7 µM -3% | [13]; at 11.0 µM 4% | [13]; at 33.0 µM 20% | [14]; [17] -73% | [14]; [18] 18% | [14]; at 50.0 µM 67% | [15]; at 1.2 µM -6% | [15]; at 3.7 µM 2% | [15]; at 11.0 µM 9% | [15]; at 33.0 µM 23%
active: [1]; at 100.0 µM 96% | [2]; at 100.0 µM 75% | [3]; at 100.0 µM 85% | [4]; at 100.0 µM 89% | [5]; at 100.0 µM 98% | [7]; at 100.0 µM 98% | [10]; at 100.0 µM 90% | [11]; at 100.0 µM 73% | [12]; at 100.0 µM 87% | [13]; at 100.0 µM 92% | [15]; at 100.0 µM 92%
